# Hits are enriched below; roughly 7.3% of the tested compounds scored in any of these assays.
# HCMV antiviral = human cytomegalovirus inhibition; HFF cells, HCMV-luciferase reporter, 72 h; stronger effect = lower value; activity change, negative = inhibition, % at 57.5 µM; 410,000 tested, 4.5% active; AID 1259415; in the data active = activity change below about -60%; inconclusive = no clear call, values can overlap the other calls; inactive = above about -39%
#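 HFF cells seeded 16 h at 37C, treated with compounds, infected with luciferase-reporter HCMV at MOI 1 PFU/cell; luciferase read at 72 h post infection, normalized to buffer-only and Salinomycin controls.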
# HCV inh = inhibitors of hepatitis C virus infection; Huh7.5.1 HCVcc-Cre infection, luciferase reporter, 44 h; Potency, µM (highest dose often 41.8 µM), without a hit: at the top dose activity change, negative = inhibition, usual class: inhibitors; 340,000 tested, 3.4% active; note: potency is the fitted concentration of half-maximal effect
#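 Cells (1,000/well) were plated 4 h before compound, then infected with HCVcc-Cre virus (~0.5 moi). After 44 h further culture, infection was read as luciferase luminescence following a 15 min substrate incubation at room temperature.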
# AmpC detergent = inhibitors of E. coli AmpC beta-lactamase with detergent; 370,000 tested, 0.041% active; P00811; AmpC hydrolysis of nitrocefin, absorbance 480 nm, 0.01% Triton; Potency, µM (highest dose often 114 µM), inactives show at the top dose activity change, negative = inhibition, hits mostly inhibitors;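 note: potency is the fitted concentration of half-maximal effect; 0% = no-compound wells and -100% = no-enzyme wells; nearly all actives have a fitted effect of over 25% in size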
# Target sequence (P00811 whole entry, looked up): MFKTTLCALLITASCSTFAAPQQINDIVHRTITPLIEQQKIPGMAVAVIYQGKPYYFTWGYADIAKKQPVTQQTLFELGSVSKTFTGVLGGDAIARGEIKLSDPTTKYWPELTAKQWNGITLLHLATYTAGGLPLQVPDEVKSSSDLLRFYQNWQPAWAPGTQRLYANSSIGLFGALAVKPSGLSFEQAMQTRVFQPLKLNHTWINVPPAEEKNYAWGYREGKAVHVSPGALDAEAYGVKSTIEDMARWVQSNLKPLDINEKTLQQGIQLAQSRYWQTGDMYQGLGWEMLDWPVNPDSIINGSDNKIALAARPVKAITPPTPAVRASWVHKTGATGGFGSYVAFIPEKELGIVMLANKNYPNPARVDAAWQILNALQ
#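 20 mM phosphate pH 7.0 + 0.01% (detergent screen) or 0.0001% Triton X-100; 5.3 nM AmpC reagent; cpd preinc 15 min RT; nitrocefin (800 uM stock) to start; A480 q20 s × 4 min; Activity was normalised to no-enzyme and no-compound control wells.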
# FMDV antiviral = foot and mouth disease virus antiviral activity; FMDV antiviral cell-based qHTS; Potency, µM (series often up to 57.9 µM), for the others: top-dose activity change, negative = inhibition, most hits filed as inhibitors; 410,000 tested, 1.2% active; calls by dose curve; tested in HEK293T cells; note: read-out not given here; potency is the fitted concentration of half-maximal effect; nearly all actives have a fitted effect of over 45% in size
# AmpC no deterg = AmpC beta-lactamase inhibition without detergent; P00811; AmpC nitrocefin hydrolysis, absorbance 480 nm, 0.0001% Triton; Potency, µM (highest dose often 57.1 µM), without a hit: top-dose activity change, negative = inhibition, hits mostly inhibitors; 330,000 tested, 0.52% active;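 note: potency is the fitted concentration of half-maximal effect; plate controls were no compound for no effect and no enzyme for full effect; nearly all actives have a fitted effect of over 20% in size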
#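 20 mM phosphate pH 7.0 + 0.01% (detergent screen) or 0.0001% Triton X-100; 5.3 nM AmpC reagent; cpd preinc 15 min RT; nitrocefin (800 uM stock) to start; A480 q20 s × 4 min; Activity was normalised to no-enzyme and no-compound control wells.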
# * marks the source's active call; other numbers are inactive results; ? = inconclusive; . = no result given; [ ] = another dose, or the depositor's remark. Unless noted, calls come from the whole dose curve; as a rule, active = well fitted curve in the direction sought with a large enough effect; inconclusive = small, poorly fitted or top-dose-only effect, or another doubt; inactive = no such curve, though single readings can be large; an effect the other way counts as inactive or inconclusive. Unless noted, % is set by controls: 0 for no effect and ±100 for the full control effect.
SMILES,HCMV antiviral,HCV inh,AmpC detergent,FMDV antiviral,AmpC no deterg
O=C(N/N=C/c1cccnc1)c1cccc(NC(=O)c2cccc(Br)c2)c1,8,-20%,-6%,3%,-17%
COc1ccc2nc(NC(=O)Nc3ccccc3OC)sc2c1,64,?,-6%,-18%,-15%
Cc1ccc(C(CNS(=O)(=O)c2ccccc2)N2CCN(C)CC2)cc1 (stereo not drawn),-14,-14%,-1%,18%,5%
CCOC(=O)c1ccc(N2C(=O)c3n[nH]c(-c4cccs4)c3C2c2ccc(O)c(OC)c2)cc1 (stereo not drawn),-74*,.,3%,-28%,.
CCN(C(=O)c1cc(S(=O)(=O)N2CCc3ccccc32)cn1C)c1cccc(C)c1,-74*,.,27%,-5%,.
O=C(CCCN1C(=O)C(=Cc2ccc3c(c2)OCO3)SC1=S)Nc1ccc(C(=O)O)c(O)c1,-35,.,.,16%,.
CCOC(=O)C1(CC2CCCCO2)CCN(C(=O)Nc2ccccc2SC)CC1 (stereo not drawn),?,-1%,6%,0%,27%
COc1cc(C(=O)OCc2cccc(S(=O)(=O)N3CCOCC3)c2)ccc1OCC(C)C,-6,10µM*,-4%,-3%,68%
CCC(CC)CN1CCC(CN2C(=S)NC[C@@H]2Cc2ccccc2)CC1,-4,.,.,.,.
O=C(CN1C(=O)NC2(CCCC2)C1=O)c1ccc(Cl)s1,-16,-11%,?,23%,-22%
COc1ccc2nc(Nc3nc(CSc4nc5ccccc5[nH]4)cc(=O)[nH]3)nc(C)c2c1,-98*,14µM*,-11%,?,84%
COc1ccc(C2c3ccc4ccccc4c3Oc3ncn(CCCN(C)C)c(=N)c32)cc1 (stereo not drawn),-64*,?,1%,1%,229%
COc1ccc(-c2c(C(=O)c3ccccc3)[nH]c(N)c2C(=O)c2ccc(Br)cc2)cc1OC,3,.,.,-26%,.
N/C(=N\OC(=O)C12CC3CC(CC(C3)C1)C2)c1cccnc1,1,?,-8%,.,-2%
NC1=NC(=Nc2ccc(Br)cc2)c2ccccc21,-61*,?,-10%,4%,-30%
Cc1cc(C)cc(NC(=O)CN(c2cccc(C)c2C)S(=O)(=O)c2ccccc2)c1,?,.,16%,-9%,.
COc1ccc(S(=O)(=O)N2CCN(Cc3ccc4c(c3)OCO4)CC2)cc1C,-8,.,-1%,29%,.
CCCCOCC1CN(CCCC)S(=O)(=O)c2c(cccc2N(C)S(=O)(=O)c2ccc(C)cc2)O1 (stereo not drawn),-7,.,.,.,.
COc1ccc2cc(CNc3ccc(C)cc3)c(=O)n(CC(=O)Nc3cccc(C(F)(F)F)c3)c2c1,1,.,2%,6%,.
COCCNC(=S)N/N=C(\C)CCc1ccc2c(c1)OCO2,-67*,-20%,?,-1%,-15%
O=C(NCCC(=O)N1CCOCCOCCOCCOCC1)OCc1ccccc1,16,17%,-8%,1%,63%
c1ccc(-c2cc3ccccc3[nH]2)cc1,-65*,?,-7%,19%,-20%
COc1ccc2c(c1)[C@@H](NC(=O)OCc1ccccc1)[C@H](C)[C@@H](C(C)C)N2,-19,.,.,.,.
CC(C)N1CCC1(C)C(=O)Nc1cccc2ccccc12 (stereo not drawn),13,.,.,22µM*,.
CCC(=NCc1ccc2c(c1)OCO2)c1c(O)n(C)c(=O)n(C)c1=O,-66*,?,?,?,13%
SMILES,HCMV antiviral,HCV inh,AmpC detergent,FMDV antiviral,AmpC no deterg
COc1ccc(-c2cc(NC=O)c3ncc(-c4cccc(C(=O)N(C)C)c4)n3c2)cn1,22,.,.,-29%,.
COc1cc(OC)c(N(C)C(=O)Cn2ncc3c([nH]c4ccccc43)c2=O)cc1Cl,19,.,1%,-26%,.
C=CC[C@H](CC(=O)N[C@H](CO)Cc1ccccc1)C(=O)N[C@@H](COC(=O)[C@@H](CC=C)CC(=O)OC(C)(C)C)Cc1c[nH]c2ccccc12,34,?,.,?,252%
O=C1C=C(c2cccc(Br)c2)C[C@@H](c2ccc(Cl)cc2)C1,1,?,.,-10%,-30%
O=C(Nc1sc2c(c1C(=O)NCc1ccco1)CCCC2)c1cc(=O)c2cc(Cl)ccc2o1,-6,.,0%,-4%,.
O=C(CCl)Nc1c[nH]c(=O)[nH]c1=O,-64*,?,?,?,-13%

# Screens deposited in PubChem by National Center for Advancing Translational Sciences (NCATS).
